In ChEMBL document CHEMBL3988442, “University of Dundee, Small-Polar-MMV Screening Library” (2021):
For part of these data: Potency and affinity values are given separately.

Key:
Design in all cases: scale not given: direction of the effect not stated beside the values
[1] = target: Protein translocase subunit SecA (Escherichia coli (strain K12)) (UniProt P10408); test: Assay to Identify E. coli SecA ATPase Inhibitors; format: functional; conditions: 30 µM
[2] = target: T1, Ubiquitin-activating enzyme e1, putative (Leishmania donovani (strain BPK282A1)) (UniProt E9BSI1); test: Leishmania donovani Ubiquitin Activating Enzyme (LdE1); format: functional; conditions: 30 µM
T1 sequence (whole entry): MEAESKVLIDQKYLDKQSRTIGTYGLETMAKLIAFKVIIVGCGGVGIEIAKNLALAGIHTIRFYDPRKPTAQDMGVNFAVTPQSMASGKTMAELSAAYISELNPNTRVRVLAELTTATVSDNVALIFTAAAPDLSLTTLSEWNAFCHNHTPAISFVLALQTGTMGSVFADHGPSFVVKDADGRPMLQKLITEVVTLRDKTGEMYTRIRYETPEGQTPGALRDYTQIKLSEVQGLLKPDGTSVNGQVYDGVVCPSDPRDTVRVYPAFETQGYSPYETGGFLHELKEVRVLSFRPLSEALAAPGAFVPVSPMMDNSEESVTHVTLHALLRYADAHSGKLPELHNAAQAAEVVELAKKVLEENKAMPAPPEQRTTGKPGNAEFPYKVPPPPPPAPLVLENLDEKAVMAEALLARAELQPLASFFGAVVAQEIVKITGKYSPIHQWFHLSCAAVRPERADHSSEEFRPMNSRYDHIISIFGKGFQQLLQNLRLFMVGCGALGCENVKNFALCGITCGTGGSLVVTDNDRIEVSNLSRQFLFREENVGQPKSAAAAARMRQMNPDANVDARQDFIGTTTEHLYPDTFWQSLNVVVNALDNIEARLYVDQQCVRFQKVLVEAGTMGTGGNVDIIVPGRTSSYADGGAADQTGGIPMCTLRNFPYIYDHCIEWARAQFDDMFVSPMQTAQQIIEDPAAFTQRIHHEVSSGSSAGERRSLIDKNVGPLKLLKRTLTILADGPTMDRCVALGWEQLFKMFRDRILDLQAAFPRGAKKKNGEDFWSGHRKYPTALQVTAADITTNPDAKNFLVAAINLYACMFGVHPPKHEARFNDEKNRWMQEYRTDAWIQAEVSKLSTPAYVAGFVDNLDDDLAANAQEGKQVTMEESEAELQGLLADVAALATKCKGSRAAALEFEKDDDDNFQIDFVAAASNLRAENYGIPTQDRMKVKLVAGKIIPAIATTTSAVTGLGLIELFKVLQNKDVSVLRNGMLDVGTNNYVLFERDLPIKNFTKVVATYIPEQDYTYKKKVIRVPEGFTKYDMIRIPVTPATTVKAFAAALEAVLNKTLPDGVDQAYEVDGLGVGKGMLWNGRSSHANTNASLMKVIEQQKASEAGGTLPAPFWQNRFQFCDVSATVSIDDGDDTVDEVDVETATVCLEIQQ

[3] = target: Sialic acid-binding Ig-like lectin 9 (Homo sapiens) (UniProt Q9Y336); test: Hs-Siglec9 ALPHAscreen SOP 20170721; conditions: 10 µM
Sequence of Sialic acid-binding Ig-like lectin 9 (Homo sapiens) (Q9Y336 whole entry): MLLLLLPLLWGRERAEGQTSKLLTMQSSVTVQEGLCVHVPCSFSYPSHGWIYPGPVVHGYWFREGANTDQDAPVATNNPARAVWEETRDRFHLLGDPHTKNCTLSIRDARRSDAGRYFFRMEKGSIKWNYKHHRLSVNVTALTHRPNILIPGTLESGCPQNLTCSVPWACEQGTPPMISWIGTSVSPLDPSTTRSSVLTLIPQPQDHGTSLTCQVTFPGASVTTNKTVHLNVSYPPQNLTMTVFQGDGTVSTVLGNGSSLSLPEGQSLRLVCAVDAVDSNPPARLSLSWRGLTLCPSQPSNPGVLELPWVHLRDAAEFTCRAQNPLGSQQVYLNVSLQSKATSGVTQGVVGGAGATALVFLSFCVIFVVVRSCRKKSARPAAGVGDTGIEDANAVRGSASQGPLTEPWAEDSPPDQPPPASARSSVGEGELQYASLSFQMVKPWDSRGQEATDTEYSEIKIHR

Trypanosoma cruzi = test: Trypanosoma cruzi phosphomannomutase and mannose-1-phosphate guanylyltransferase assay; format: functional; conditions: 10 µM
[4] = target: T2, Arginase-2, mitochondrial (Homo sapiens) (UniProt P78540); test: in vitro enzyme assay to detect the production of urea directly proportional to the activity of Arginase II; format: functional; conditions: 33.3 µM; further: in the data most compounds retested in dose-response had high values
T2 sequence (whole entry): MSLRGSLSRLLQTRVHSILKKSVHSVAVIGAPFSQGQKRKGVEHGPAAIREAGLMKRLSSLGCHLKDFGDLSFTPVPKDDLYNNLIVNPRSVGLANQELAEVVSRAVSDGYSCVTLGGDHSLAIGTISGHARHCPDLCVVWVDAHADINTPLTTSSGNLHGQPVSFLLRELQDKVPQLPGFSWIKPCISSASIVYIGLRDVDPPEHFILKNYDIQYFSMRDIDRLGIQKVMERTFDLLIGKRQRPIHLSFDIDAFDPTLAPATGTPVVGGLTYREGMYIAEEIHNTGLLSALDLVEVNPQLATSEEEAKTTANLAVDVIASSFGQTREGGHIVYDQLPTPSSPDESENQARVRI

[5] = target: T3, Proteasome subunit beta (Trypanosoma cruzi) (UniProt O96673); test: Trypanosoma cruzi proteasome chymotrypsin-like activity (TcProtChymo) assay.; further: in the data most compounds retested in dose-response had high values; format: functional; conditions: 9.37 µM
T3 sequence (whole entry): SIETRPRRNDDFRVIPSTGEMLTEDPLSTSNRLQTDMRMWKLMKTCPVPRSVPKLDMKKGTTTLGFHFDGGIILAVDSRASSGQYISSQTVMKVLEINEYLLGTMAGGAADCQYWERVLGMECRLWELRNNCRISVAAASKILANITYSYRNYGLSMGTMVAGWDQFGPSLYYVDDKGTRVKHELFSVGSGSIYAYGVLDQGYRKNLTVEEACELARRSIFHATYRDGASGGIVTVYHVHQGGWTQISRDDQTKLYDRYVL

Homo sapiens = species: Homo sapiens; test: To identify inhibition of the IFN signalling (Jak-Stat) pathway via expression of an eGFP reporter gene under the control of an IFN-stimulated response element (ISRE) containing MxA promoter.; format: functional; conditions: 30 µM
[6] = target: T4, Tyrosyl-tRNA synthetase, putative (Trypanosoma cruzi (strain CL Brener)) (UniProt Q4DSP6); test: Trypanosoma cruzi tyrosyl tRNA synthetase (TcYRS) _High Tyrosine SOP; format: functional; conditions: 30 µM; further: in the data most compounds retested in dose-response had high values
T4 sequence (whole entry): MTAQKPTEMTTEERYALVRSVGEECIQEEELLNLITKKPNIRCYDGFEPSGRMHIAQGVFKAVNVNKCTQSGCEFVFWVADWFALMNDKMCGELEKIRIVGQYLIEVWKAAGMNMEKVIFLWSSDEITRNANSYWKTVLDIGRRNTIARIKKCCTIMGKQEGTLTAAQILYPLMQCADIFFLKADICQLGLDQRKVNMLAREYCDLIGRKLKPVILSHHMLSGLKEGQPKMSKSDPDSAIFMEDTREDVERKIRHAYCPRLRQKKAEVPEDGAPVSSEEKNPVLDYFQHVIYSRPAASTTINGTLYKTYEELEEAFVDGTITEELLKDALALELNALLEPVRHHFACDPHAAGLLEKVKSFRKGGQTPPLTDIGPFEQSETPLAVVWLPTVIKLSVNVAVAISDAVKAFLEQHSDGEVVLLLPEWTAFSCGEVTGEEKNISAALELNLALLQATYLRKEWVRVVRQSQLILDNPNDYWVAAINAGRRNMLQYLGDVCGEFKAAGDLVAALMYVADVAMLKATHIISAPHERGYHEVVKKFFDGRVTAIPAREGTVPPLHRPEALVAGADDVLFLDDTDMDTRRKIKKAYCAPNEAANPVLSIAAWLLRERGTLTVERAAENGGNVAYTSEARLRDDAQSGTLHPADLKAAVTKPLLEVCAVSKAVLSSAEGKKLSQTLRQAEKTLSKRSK

[7] = target: T4, Tyrosyl-tRNA synthetase, putative (Trypanosoma cruzi (strain CL Brener)); test: Trypanosoma cruzi tyrosyl tRNA synthetase (TcYRS) SOP; format: functional; conditions: 30 µM
[8] = target: Chromo domain-containing protein 1 (Saccharomyces cerevisiae (strain ATCC 204508 / S288c) (Baker's yeast)) (UniProt P32657); test: ScCHD-1 Enzyme Inhibition Assay; format: functional; conditions: 30 µM; further: in the data most compounds retested in dose-response had high values
Sequence of Chromo domain-containing protein 1 (Saccharomyces cerevisiae (strain ATCC 204508 / S288c) (Baker's yeast)) (P32657 whole entry, the tested form may be a part): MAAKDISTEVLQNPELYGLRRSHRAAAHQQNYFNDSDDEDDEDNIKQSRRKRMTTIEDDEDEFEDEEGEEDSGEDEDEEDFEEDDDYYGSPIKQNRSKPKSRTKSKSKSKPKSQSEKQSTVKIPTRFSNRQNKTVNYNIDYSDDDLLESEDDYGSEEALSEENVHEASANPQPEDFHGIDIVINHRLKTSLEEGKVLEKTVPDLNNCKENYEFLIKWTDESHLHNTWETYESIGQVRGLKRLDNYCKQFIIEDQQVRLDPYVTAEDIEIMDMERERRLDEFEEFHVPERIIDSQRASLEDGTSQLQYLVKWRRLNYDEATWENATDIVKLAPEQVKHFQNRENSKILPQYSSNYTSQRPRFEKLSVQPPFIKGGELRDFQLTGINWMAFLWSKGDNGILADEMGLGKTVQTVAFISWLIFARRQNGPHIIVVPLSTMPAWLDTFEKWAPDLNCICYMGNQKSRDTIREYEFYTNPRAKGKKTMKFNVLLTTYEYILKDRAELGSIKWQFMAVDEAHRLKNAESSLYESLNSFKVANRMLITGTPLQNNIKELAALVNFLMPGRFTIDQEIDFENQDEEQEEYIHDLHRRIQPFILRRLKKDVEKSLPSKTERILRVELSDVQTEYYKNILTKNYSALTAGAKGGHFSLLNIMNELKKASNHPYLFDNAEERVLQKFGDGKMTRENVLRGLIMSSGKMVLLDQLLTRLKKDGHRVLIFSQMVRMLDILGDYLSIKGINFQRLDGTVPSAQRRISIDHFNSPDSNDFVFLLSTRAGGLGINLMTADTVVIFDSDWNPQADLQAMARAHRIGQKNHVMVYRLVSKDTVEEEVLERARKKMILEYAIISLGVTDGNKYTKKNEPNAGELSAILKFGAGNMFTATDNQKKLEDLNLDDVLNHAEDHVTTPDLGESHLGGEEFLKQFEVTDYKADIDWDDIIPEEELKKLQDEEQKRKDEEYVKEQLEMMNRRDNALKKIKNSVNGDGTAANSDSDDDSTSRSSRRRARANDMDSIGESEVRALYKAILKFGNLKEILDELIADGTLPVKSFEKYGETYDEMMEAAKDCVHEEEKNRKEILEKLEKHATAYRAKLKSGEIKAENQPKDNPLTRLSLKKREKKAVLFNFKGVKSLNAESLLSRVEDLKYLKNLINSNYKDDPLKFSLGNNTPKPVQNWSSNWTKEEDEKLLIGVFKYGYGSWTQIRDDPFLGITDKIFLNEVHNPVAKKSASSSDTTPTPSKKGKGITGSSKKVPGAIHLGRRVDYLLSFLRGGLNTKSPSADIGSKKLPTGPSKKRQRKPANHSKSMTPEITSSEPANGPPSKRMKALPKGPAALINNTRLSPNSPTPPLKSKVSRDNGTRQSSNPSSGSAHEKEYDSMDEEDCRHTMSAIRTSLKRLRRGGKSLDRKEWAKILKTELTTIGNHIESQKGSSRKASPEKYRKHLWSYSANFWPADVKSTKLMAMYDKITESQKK

Sequence of Protein translocase subunit SecA (Escherichia coli (strain K12)) (P10408 whole entry): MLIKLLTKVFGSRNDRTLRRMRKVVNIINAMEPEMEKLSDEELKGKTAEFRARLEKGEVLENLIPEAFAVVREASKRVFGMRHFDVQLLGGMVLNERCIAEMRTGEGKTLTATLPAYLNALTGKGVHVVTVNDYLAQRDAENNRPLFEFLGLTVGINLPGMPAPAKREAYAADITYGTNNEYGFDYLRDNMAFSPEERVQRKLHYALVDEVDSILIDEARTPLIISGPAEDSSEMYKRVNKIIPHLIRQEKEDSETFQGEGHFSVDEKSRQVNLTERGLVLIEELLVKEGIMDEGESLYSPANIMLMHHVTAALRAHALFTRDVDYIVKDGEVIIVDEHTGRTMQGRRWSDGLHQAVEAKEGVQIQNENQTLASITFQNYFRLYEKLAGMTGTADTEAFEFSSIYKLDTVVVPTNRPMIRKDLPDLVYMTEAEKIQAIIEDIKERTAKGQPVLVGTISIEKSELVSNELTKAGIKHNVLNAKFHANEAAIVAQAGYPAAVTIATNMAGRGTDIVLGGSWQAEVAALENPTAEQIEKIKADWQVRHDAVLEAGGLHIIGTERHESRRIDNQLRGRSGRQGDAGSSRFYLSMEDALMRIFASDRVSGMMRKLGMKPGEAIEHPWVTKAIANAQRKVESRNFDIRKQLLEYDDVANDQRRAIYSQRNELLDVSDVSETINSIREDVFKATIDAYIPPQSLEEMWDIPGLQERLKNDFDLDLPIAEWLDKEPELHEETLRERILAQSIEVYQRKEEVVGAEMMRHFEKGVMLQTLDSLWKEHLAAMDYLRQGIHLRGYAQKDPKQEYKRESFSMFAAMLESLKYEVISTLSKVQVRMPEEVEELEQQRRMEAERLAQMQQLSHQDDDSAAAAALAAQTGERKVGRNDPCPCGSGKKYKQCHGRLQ

SMILES	Percent Effect [1] [%]	Percent Effect [2] [%]	Percent Effect [3] [%]	Percent Effect (Trypanosoma cruzi) [%]	Percent Effect [4] [%]	Percent Effect [5] [%]	Percent Effect (Homo sapiens) [%]	Percent Effect [6] [%]	Percent Effect [7] [%]	Percent Effect [8] [%]
CC(C)NC(=O)CC1COC2(CCN(Cc3ccccc3)CC2)C1 (stereo not given)	-1.47	16.9	-1.95	-2.25	2.28	16.2	-3.75	7.73	10	-5.41
c1cn2c(n1)CN(CC1CC1)CC(CN1CCOCC1)C2 (stereo not given)	-6.5	9.09	6.06	-2.24	-2.43	11	-10.6	17.4	12.8	0.532
CC(C)NC(=O)N1CCN(Cc2ccccn2)CC2(CC(=O)N(C)C2)C1 (stereo not given)	-6.73	11.7	1.64	-0.563	-2.28	2.49	13.5	0	0	-7.79
CN(C)CCN1CCCC12CCN(C(=O)c1cccn1C)CC2	-4.21	-1.3	2.81	2.04	-2.02	0.618	-20.1	-0.526	-2.56	4.29
Cc1cccc(C(=O)N2C[C@@H](OCc3cccnc3)[C@H]3OCCC[C@@H]32)n1	-3.43	11.7	-6.23	4.77	-4.45	21.6	5.3	8.95	7.69	112
CNC(=O)CCCNCc1c(C)nn(C)c1N(C)C	-0.3	0	14.5	1.22	2.87	2.3	-12.6	2.39	1.21	-2.02
O=C(Nc1ccccc1)C1=CC2(CCNCC2)c2ccccc21	-2.8	9.09	1.86	-0.938	3.2	13.5	-1.59	-2.9	-2.5	-4.38
CN(Cc1ccc2c(c1)OCCO2)C(=O)Cn1ccccc1=O	-0.175	13.3	1.7	-5.02	5.76	19.8	3.52	2.63	7.69	-7.25
CN1CCC/C1=N\S(=O)(=O)c1ccc(NC(=O)c2cccs2)cc1	0.351	15.6	-0.824	3.73	-3.48	12.5	8.73	7.84	21.2	-10.9
CN1CCN(CC2CC2)C(=O)c2cnc(N3CCCCC3)nc21	-6.28	-45.3	3.74	-1.41	-3.99	-4.83	19	-2.63	-5.13	-2.64
COc1cccc(CN2CCC3(CCN(C(=O)[C@H]4CCCO4)CC3)C2)c1	-2.54	22.1	-5.6	0.188	0	12.6	-14.8	10.6	-2.5	-10.4
Cc1ccccc1N1CC2(CCN(S(=O)(=O)C3CC3)C2)CC1=O (stereo not given)	0.787	16.9	-5.74	-5.07	4.57	17.4	11.8	3.87	10	-8.76
